# Most compounds without a hit are left out; they make up all but 21% or so of the library.
# AMA1 RON2 block = inhibitors of Plasmodium falciparum AMA1-RON2 interaction | AlphaScreen AMA1-biotinylated RON2 peptide binding | Potency, µM (titrated, usually from 58.2 µM), most hits filed as inhibitors | 360,000 compounds, 0.2% hits | AID 720542; note: nearly all actives have a fitted effect of over 45% in size
#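 AMA1 (3D7) with his tag at 25 nM final met compounds first, then biotinylated RON2 peptide at 25 nM; detection used donor plus acceptor beads, 10 µg/mL apiece, read by AlphaScreen after 30 min at room temperature.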
# CHX counter = counter-screen hit for Shiga toxin inhibitors, cycloheximide; cell reporter, cycloheximide protein synthesis inhibition counterscreen; max response, %; 300,000 compounds, 12% hits; in the data active = max response mostly above about 13%, no sharp cut-off; inactive = mostly below about 14%; note: read at 38.3 µM for the half of the compounds with a filed dose
# HCV inhibitor = inhibitors of hepatitis C virus infection. Huh7.5.1 HCVcc-Cre infection, luciferase reporter, 44 h. Potency, µM (titrated, usually from 41.8 µM), usual class: inhibitors. 340,000 compounds, 3.4% hits. AID 651820
#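 Reporter virus HCVcc-Cre (~0.5 moi) infects cells exposed to compound; seeding density 1,000 cells/well with 4 h settling beforehand. Luminescence, 15 sec read, taken 44 h post-infection following a 15 min RT substrate incubation.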
# Pf growth 48h = P. falciparum growth inhibition at 48 hours (one generation); P. falciparum luciferase growth in erythrocytes, 48 h; 310,000 compounds, 5.9% hits; Potency, µM (titrated, usually from 28.7 µM), most hits filed as inhibitors
#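 Luciferase-expressing parasites in RBCs, 2% Hct / 0.1% parasitemia final; RPMI 1640 + 0.5% Albumax; 37 C, 5% CO2, one generation; luminescence read-out, lower signal = inhibition.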
# Pf growth 96h = P. falciparum growth inhibition at 96 hour, primary screen for plastid delayed-death inhibitors. P. falciparum luciferase reporter growth, 96 h. AID 504834. Potency, µM (top dose mostly 28.7 µM), actives largely listed as inhibitors. 320,000 compounds, 6.9% hits
#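 Infected RBCs, 2% Hct / 0.05% parasitemia final; luciferase-reporter P. falciparum; cpd 96 h, 37 C, 5% CO2; luciferase detection reagent; luminescence.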
# Shiga toxin inh = inhibitors of Shiga toxin in Vero cells | Vero cells, Shiga toxin protein synthesis inhibition reporter | inhibition, % at 38.7 µM | 290,000 compounds, 9.2% hits | AID 2315; in the data active = inhibition mostly above about 28%, no sharp cut-off; inactive = mostly below about 43%
# Numbers stand for hits; i = inactive; ? = inconclusive; nt = no result shown; [ ] = remark or other dose. Unless noted, calls come from the whole dose curve; as a rule, active = well fitted curve in the direction sought with a large enough effect; inconclusive = small, poorly fitted or top-dose-only effect, or another doubt; inactive = no such curve, though single readings can be large; an effect the other way counts as inactive or inconclusive.
SMILES,AMA1 RON2 block,CHX counter,HCV inhibitor,Pf growth 48h,Pf growth 96h,Shiga toxin inh
CCCCn1nnnc1C(c1cc2ccccc2o1)N1CCN(CC(=O)NC(C)C)CC1 (stereo unspecified),i,nt,nt,nt,nt,nt
CC(C)CC1Nc2ncnc(N3CCN(c4ccccc4)CC3)c2N(Cc2ccccc2)C1=O (stereo unspecified),i,nt,?,10µM,12µM,nt
CCOC(=O)CSc1nc(C(C)C)nc2ccccc12,i,i,i,i,13µM,i
Cc1cc(C)c(NC(=O)C2CCN(S(C)(=O)=O)CC2)c(C)c1,i,nt,nt,nt,nt,nt
Cc1cc(C)cc(Nc2ccc(C(=O)O)cc2N)c1,i,52,i,i,i,48
COc1ccccc1NS(=O)(=O)c1cccc(C(=O)OCC(=O)NC2CC2)c1,i,nt,i,i,i,nt
O=C(Nc1ccccc1)/C(=C1\CCCN1)[N+](=O)[O-],i,i,i,i,i,i
CCOC(=O)N1CCN(c2nnc(-c3ccc(C)cc3)c3ccccc23)CC1,i,i,?,?,i,i
N#C/C(=C\c1cccnc1)C(=O)Nc1ccccc1,i,18,i,i,i,i
CCOc1ccc(NC(=O)CN(C)C(=O)CCCOc2ccc(Cl)c(C)c2)cc1OCC,i,i,?,i,?,i
COc1ccc(/C=N/n2cc(-c3ccc(OC)cc3)nc2N)cc1,i,i,i,?,?,i
Cn1cnc2cc(NCc3cccs3)ccc21,i,24.1,i,i,10.4µM,65.5
CCC(C)Sc1cc(-c2nc3ccc(C)cn3c2NCc2ccccc2)ccc1OC (stereo unspecified),i,nt,10µM,nt,nt,nt
COc1ccc(CCN2CN(S(=O)(=O)c3ccc(OC)cc3)c3nc4ccccc4nc32)cc1,i,27,i,?,?,39
COc1ccc(CCN2CN(S(=O)(=O)c3ccc(C)cc3)c3nc4ccccc4nc32)cc1OC,i,i,i,i,i,i
CCn1c(NC(=O)c2cccs2)nc2ccccc21,i,47,i,?,nt,i
COc1cccc(Nc2nc3ccccc3n3nnnc23)c1,i,i,i,nt,nt,i
CCCCc1nc(Cl)c(C#N)c2c1CSC(C)(C)C2,i,i,?,i,i,i
CC12CC(NC(=O)N1c1ccc(C(=O)N3CCN(c4ccc(F)cc4)CC3)cc1)c1ccccc1O2 (stereo unspecified),i,i,i,?,nt,i
CC(C)c1ccc(NC2CCCN(C(=O)CCN3CCCCC3=O)C2)cc1 (stereo unspecified),i,i,i,i,?,i
COc1ccccc1C(=O)COC(=O)c1cc(=O)[nH]c2ccccc12,i,nt,i,i,i,nt
Cc1ccc(SCCNC(=S)Nc2ccc(C)c(C)c2)cc1,i,i,i,?,i,i
Cc1cccnc1NC(=S)NC(=O)c1cncc(Br)c1,i,35.2,i,i,i,91.4
O=C(CCOc1ccccc1)Nc1cccc([N+](=O)[O-])c1,i,20,i,i,i,50
Cc1ccc(CN2C(=O)C(CC(C)C)Nc3ncnc(N4CCOCC4)c32)cc1 (stereo unspecified),i,nt,i,nt,nt,nt
SMILES,AMA1 RON2 block,CHX counter,HCV inhibitor,Pf growth 48h,Pf growth 96h,Shiga toxin inh
CN(c1cccc(Cl)c1)S(=O)(=O)c1cccc(C(=O)Nc2nc3ccccc3[nH]2)c1,i,24.2,?,14.7µM,?,i
Cc1ccc(NC(=O)NNC(=O)CN2C(=O)COc3ccccc32)cc1,i,i,i,i,i,i
CC(=O)c1ccc(N2CCN(C(=O)c3cn(Cc4ccccc4)nc3-c3cccnc3)CC2)c(F)c1,i,nt,?,13.1µM,9.28µM,nt
Cc1ccc(NC(=O)N2CCOCC2)cc1NC(=O)N1CCOCC1,i,nt,nt,nt,nt,nt
O=C(CCC(=O)c1cccs1)c1cccs1,i,40.3,i,i,i,33.9
CCOc1cc(CNCCCN2CCOCC2)cc(Br)c1OCc1ccccc1Cl,i,i,3.55µM,?,?,i
CCN(CCCNC(=O)CN(C)S(=O)(=O)c1cccc2nsnc12)c1ccccc1,i,i,?,?,12µM,i
CC(C)(C)c1ccc(C(=O)Cn2cnnc2C#N)cc1,i,i,i,i,?,i
COc1ccc(S(=O)(=O)N=N/C=C2\C=CC=CN2O)cc1OC,i,nt,nt,nt,nt,nt
CCOCCCNC(=O)CCn1ccc2cc(S(=O)(=O)N3CCCC3)ccc21,i,i,i,?,10.4µM,i
O=C(COc1ccccc1Cl)NC(=S)Nc1ccccc1N1CCCC1,i,i,i,i,i,i
COc1cc(/C=C2\CC/C(=C\c3ccc(OCCO)c(OC)c3)C2=O)ccc1OCCO,i,i,?,?,i,i
O=C(CSc1nccc(=O)[nH]1)c1ccco1,i,i,i,i,i,i
COc1ccc(C=O)cc1,i,nt,i,i,i,nt
CCOc1cc(C2C3=C(CCCC3=O)N(CCC(=O)O)C3=C2C(=O)CCC3)ccc1OS(=O)(=O)c1ccc(C)cc1,i,i,i,?,?,i
CC(=O)Nc1sc2c(c1C#N)CCC(C)C2 (stereo unspecified),i,i,i,i,i,37.8
Cc1cccn2c(=O)c3cc(C#N)c(=NC(=O)c4ccccc4)n(Cc4ccco4)c3nc12,i,nt,3.98µM,nt,nt,nt
C=C(C)COc1ccc(-c2[nH]ncc2-c2ccccc2)c(O)c1,i,i,i,10.4µM,?,i
CCOc1ccc(S(=O)(=O)N2CCOCC2)cc1NC(=O)CN1C(=O)NC(CC)(c2ccccc2)C1=O (stereo unspecified),i,i,i,12µM,?,i
Cc1ccc(S(=O)(=O)NNC(=O)C(=O)NNc2ccccn2)cc1,32µM,i,i,i,i,i
CC(=O)NC(Cc1ccc(C)cc1)C(=O)NC1CCN(S(=O)(=O)c2ccccc2)CC1 (stereo unspecified),i,i,i,i,i,i
CS(=O)(=O)N(CC(=O)NCCSC1CCCCC1)c1ccc2c(c1)OCO2,i,i,i,5.22µM,i,i
COc1ccc(CNc2ccc(Br)cc2)cc1,i,36,?,i,i,126
CCC(C)Sc1ccc(-c2nc3ccc(C)cn3c2NCc2ccccc2)cc1OC (stereo unspecified),i,nt,4µM,3.7µM,4.7µM,nt
CCC(C(=O)OC(C)C(=O)Nc1ccc(Cl)cn1)c1ccccc1 (stereo unspecified),i,i,i,i,i,i
CC(=O)c1cccc(NC(=O)c2nc(-c3ccccc3)oc2C)c1,i,i,16µM,i,i,i
O=c1ccc(-c2nc3cc(Cl)ccc3n2Cc2ccccc2)c[nH]1,i,i,i,?,9.28µM,i
O=C(Nc1ccc2c(c1)OCCO2)C1CC1c1ccccc1 (stereo unspecified),i,65,i,i,i,94
COc1ccccc1Cc1noc(-c2cc(Cl)ccc2OC)n1,i,i,7.1µM,?,nt,i
